# E-sel TNF inh: blocks E-selectin expression induced by TNF alpha; 0.71% of 120,000 active; HUVEC TNFa-induced E-selectin immunofluorescence, high content; inhibition, % at 2 µM; AID 1246;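 active = inhibition above the batch mean plus 3 SD, and confirmed as a hit on visual image review, cut at about 43% in these data; inconclusive = passes the inhibition cutoff but fails visual image review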;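 note: 0% = TNF-stimulated DMSO wells and 100% = unstimulated control wells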
# F-actin modifier: cytoskeleton assembly modification. HUVEC TNFa F-actin phalloidin imaging, high content. inhibition, % at 2 µM. 0.18% of 91,000 active;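 active = inhibition above the batch mean plus 3 SD and confirmed as a hit by visual image inspection, cut at about 30% in these data, passing the limit was not always enough; inconclusive = above the inhibition threshold but rejected on visual inspection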
# VCAM1 TNFa inh: reduces TNF alpha induced VCAM1 expression in HUVEC. inhibition, % at 2 µM. HUVEC TNFa-induced VCAM-1 immunofluorescence, high-content imaging. 0.48% of 95,000 active. AID 802;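 active = inhibition above the batch mean plus 3 SD, with images confirmed as a hit by eye, cut at about 37% in these data; inconclusive = inhibition above that limit but hit not confirmed in images; inactive = inhibition not above that limit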;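 note: 0% = TNF-stimulated DMSO wells and 100% = unstimulated control wells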
# TNFa cytotox: HUVEC cytotoxicity counter-screen, TNF alpha stimulated; HUVEC TNFalpha-stimulated, Hoechst cell count, imaging; cell count reduction, % at 2 µM; 0.17% of 93,000 active; AID 848;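 active = cell count reduction exceeding the screen mean by over 5 SD, scaled to untreated wells per plate, cut at about 78% in these data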;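 note: cells counted after 24 h of TNF alpha exposure following the 1 h pretreatment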
# The depositor's hits bear a star; ? = inconclusive; · = not tested or not shown. An excerpt weighted towards active compounds, which were near 1% of everything screened.
SMILES,E-sel TNF inh,F-actin modifier,VCAM1 TNFa inh,TNFa cytotox
Clc1ccc(/C=C/c2ncc3ccccn23)cc1,-1,·,·,·
C[C@@H]1CN(Cc2cn(C)nc2-c2cccc(Cl)c2)C[C@H](C)O1,8,·,·,·
CCn1c(SCC(=O)Nc2ccc(C(=O)OC)cc2)nnc1-c1cccs1,0,-1,55*,-9
C/C(=N\NC(=O)c1ccc(=O)[nH]n1)c1cccnc1,-4,·,·,·
COc1ccc(-c2ccc(C(=S)N3CCN(C(C)=O)CC3)o2)cc1,64*,-5,-10,10
C=CCN(CC=C)S(=O)(=O)c1ccc(NC(=S)NC(=O)/C=C/c2cccc3ccccc23)cc1,68*,-12,-10,2
Cc1ccc(-n2ncc3c(N4CCN(c5ccccc5)CC4)ncnc32)c(C)c1,-4,5,96*,·
C=CCNC(=S)NNC(=O)c1ccc(Br)cc1,63*,·,·,·
Cn1c(SCC(=O)N2CCOCC2)nnc1-c1cccc(NC(=O)c2ccccc2)c1,64*,18,-1,-2
O=[N+]([O-])c1cnccc1Nc1ccc(F)cc1,7,85*,53*,94*
COc1ccc(NC(=O)N2CCn3c2nc2ccccc23)cc1,-4,-38,58*,6
CCCNC(=O)Cn1cnc2sc(C(=O)N3CCN(c4ccc(F)cc4)CC3)c(C)c2c1=O,·,-5,6,-7
CCOc1ccc(C2/C(=C(\O)c3c(C)[nH]c(C(=O)OC)c3C)C(=O)C(=O)N2CCN(C)C)cc1 (stereo unspecified),·,-14,92*,76
CN(C)/C=N/c1nc2nccc(-c3ccccc3)n2n1,-20,·,·,·
CCN(CC)c1ccc(NC(=O)C2CC3CCC2C3)cc1 (stereo unspecified),96*,·,·,·
C=C1C(=O)C=C2CN(C(=O)c3ccccc3)[C@@](Cc3ccc(F)cc3)(C(=O)OC)[C@@H]12,100*,·,·,·
CCOC(=O)C1CCN(C(=O)COc2ccc(N(C)S(=O)(=O)c3ccc(C)cc3)cc2)CC1,18,·,·,·
NC(=O)c1c(NC(=O)Cc2cccs2)sc2c1CCC2,6,2,92*,1
Cc1ccc(OCc2nnc(N)s2)cc1,8,·,·,·
CN1CCC(=NNC(=O)c2cn(-c3ccccc3)nc2-c2ccccc2)CC1,9,·,·,·
Cc1c(Cl)cnc(NC(=O)COC(=O)CCc2nc3ccccc3s2)c1Cl,2,·,·,·
COc1cccc(N2CCN(C(=O)c3nc4nc(C)cc(C)n4n3)CC2)c1,-59,·,·,·
CCOCCCNC(=O)CN1C(=O)/C(=C/c2ccccc2)Sc2ccccc21,2,·,·,·
Cc1ccc(SCCC(=O)OCC(=O)NCC2CCCCC2)cc1,-4,·,·,·
CCn1c(SCC(=O)N2CCN(c3cccc(Cl)c3)CC2)nc2ccccc2c1=O,-31,-6,96*,-1
SMILES,E-sel TNF inh,F-actin modifier,VCAM1 TNFa inh,TNFa cytotox
CCCOC(=O)C1C2C=C[C@]3(CN(CCc4ccccc4)C(=O)[C@H]13)O2 (stereo partly specified),·,6,93*,82*
CC1CCN(c2nc(Cl)nc(Nc3ccc([N+](=O)[O-])cc3)n2)CC1,4,·,·,·
Cc1nc([N+](=O)[O-])c(Br)n1CC(=O)c1ccccc1,12,·,6,-7
COc1ccccc1-c1cn(S(=O)(=O)c2ccc(C)cc2)nc1N,-9,-7,91*,-19
C=CCn1c(SCC(=O)NCc2ccccc2)nnc1-c1ccccc1O,40*,22,-5,1
c1ccc(Nc2ccc3c4c(cccc24)CC3)cc1,14,12,4,-20
CCOc1ccc(-n2nc(C(=O)N3CCN(CC)CC3)c3ccccc3c2=O)cc1,66*,-11,-6,8
CSc1ccc(/C=C(/NC(=O)c2ccc(C)cc2)C(=O)Nc2cccc(F)c2)cc1,-1,·,·,·
CCCCCCCCCCn1c2c(c(=N)c3c1CCC3)CCC2,·,-43,87*,14
Cc1nnc(SCC(=O)Nc2ccc3c(c2)OCCO3)n1N,12,-11,1,-17
Cc1nn(-c2cc(C)c3ccccc3n2)c2c1C1C(C2)C1(C)C (stereo unspecified),5,-7,60*,12
COCCOC(=O)c1[nH]c2c(c1C)C(=O)CC(c1ccc(F)cc1)C2 (stereo unspecified),·,4,20,-23
C=CCN(Cc1nc(-c2ccc(OC)c(OC)c2)oc1C)C1CCS(=O)(=O)C1 (stereo unspecified),-4,·,·,·
CCOC(=O)C1C(c2cc(OC)c(O)c(OC)c2)NC(=S)NC1(O)C(F)(F)F (stereo unspecified),72*,·,·,·
Cc1ccc(C(=O)N/C(=C\c2cccs2)C(=O)NCCCn2ccnc2)cc1C,-1,-17,13,-12
O=C1CC(c2ccccc2)CC2=C1CN(C1CCCCC1)CN2 (stereo unspecified),70*,2,-6,-12
Cc1c(NC(=O)CN2CCN(c3ccccc3)CC2)c(=O)n(-c2ccccc2)n1C,-11,-22,14,12
Cc1ccnc(N2C(=O)C3C4CC(C(Br)C4Br)C3C2=O)c1 (stereo unspecified),54*,16,-2,1
Cc1cc([N+](=O)[O-])nn1CC(=O)Nc1sc2c(c1C(N)=O)CCCC2,80*,·,·,·
Cn1c(SCc2ccc(C#N)cc2)nnc1-c1cccc(Cl)c1,60*,3,3,-4
Cc1ccn2c(NC(=O)c3ccco3)c(-c3ccccc3)nc2c1,-12,16,97*,-13
COc1ccc(/C=N/OCC(=O)N2CC3(C)CC2CC(C)(C)C3)cc1 (stereo unspecified),-18,-11,5,-15
O=C(OCn1ncc(Br)c(Br)c1=O)c1c(F)cccc1F,23,26,74*,17
O=C(c1ccc(S(=O)(=O)c2ccccc2Cl)c([N+](=O)[O-])c1)N1CCCCCC1,-21,·,·,·
CCOc1ccc(-n2nc(C(=O)NCCOC)c3ccccc3c2=O)cc1,2,·,·,·
SMILES,E-sel TNF inh,F-actin modifier,VCAM1 TNFa inh,TNFa cytotox
CCn1cc(C(=O)O)c(=O)c2cc(F)c(N3CCN(C(=O)Nc4ccccc4)CC3)cc21,-9,·,·,·
CCN(CC)CCN1C(=O)C(=O)/C(=C(/O)c2cnn(-c3ccccc3)c2C)C1c1ccc(C)o1 (stereo unspecified),5,-15,-10,8
CCOc1ccc(-n2nc3c(-n4ncc(C#N)c4N)nnc(C)c3c2C)cc1,-5,0,-5,-11
Cc1ccc2[nH]c3c(c2c1)CN(C(=O)CN1CCN(c2cccc(C)c2C)CC1)CC3,-11,0,-8,-3
O=C(Cn1ncc2c(=O)oc3ccccc3c21)N1CCC(N2CCCCC2)CC1,-3,·,·,·
Cn1ncc(C#N)c1NC(=O)c1cc(-c2ccccc2Cl)on1,10,1,10,-6
CC1(C)NC(=O)N(CCCCOc2cccc(C(F)(F)F)c2)C1=O,-21,·,·,·
COc1cc(/C=C/C(=O)N2CCCN(C(=O)/C=C/c3cc(OC)c(OC)c(OC)c3)CC2)cc(OC)c1OC,5,·,·,·
Cc1ccc(N2C(=O)C3C4C=CC(CNC(=S)Nc5cccc(Cl)c5)(O4)C3C2=O)cc1 (stereo unspecified),11,·,·,·
CCOC(=O)C1=C(c2cccc(Oc3ccccc3)c2)NC(=S)NC1C (stereo unspecified),18,-5,4,-2
O=C(c1cccc(F)c1)N1CCN(S(=O)(=O)c2ccc(C(F)(F)F)cc2)CC1,83*,21,15,-8
Cc1ccc(CSc2nnc3ccc(-c4ccncc4)nn23)cc1,-13,·,·,·
Cc1cc(-n2nc(C)cc2C)nc(NS(=O)(=O)c2ccccc2)n1,58*,·,·,·

# Assay outcomes: PubChem BioAssay, Columbia University Molecular Screening Center
